# Assay results as given in publication PMC5540273 (PLoS ONE, 2017).
# Experiments:
# Conditions in all cases: concentration: 1 μM, replicates: in singlicate; n = 1
# MEK1 = tested on: T1, MEK1
# T1 construct: gene MAP2K1
# MEK2 = tested on: T2, MEK2
# T2 construct: gene MAP2K2
# MEK3 = tested on: T3, MEK3
# T3 construct: gene MAP2K3
# MEK4 = tested on: T4, MEK4
# T4 construct: gene MAP2K4
# MEK5 = tested on: T5, MEK5
# T5 construct: gene MAP2K5
# MEK6 = tested on: T6, MEK6
# T6 construct: gene MAP2K6
# MELK = tested on: MELK
# MERTK = tested on: MERTK
# MET = tested on: MET
# MINK = tested on: T7, MINK
# T7 construct: gene MINK1
# MKK7 = tested on: MKK7
# MKNK1 = tested on: MKNK1
# MKNK2 = tested on: MKNK2
# MLCK = tested on: T8, MLCK
# T8 construct: gene MYLK3
# MLK1 = tested on: T9, MLK1
# T9 construct: gene MAP3K9
# MLK2 = tested on: MLK2
# MLK3 = tested on: MLK3
# MRCKA = tested on: MRCKA
# MRCKB = tested on: T10, MRCKB
# T10 construct: gene CDC42BPB
# MST1R = tested on: MST1R
# 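Also: KINOMEscan kinase panel screen.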
Compound,%Inh (MEK1) [%],%Inh (MEK2) [%],%Inh (MEK3) [%],%Inh (MEK4) [%],%Inh (MEK5) [%],%Inh (MEK6) [%],%Inh (MELK) [%],%Inh (MERTK) [%],%Inh (MET) [%],%Inh (MINK) [%],%Inh (MKK7) [%],%Inh (MKNK1) [%],%Inh (MKNK2) [%],%Inh (MLCK) [%],%Inh (MLK1) [%],%Inh (MLK2) [%],%Inh (MLK3) [%],%Inh (MRCKA) [%],%Inh (MRCKB) [%],%Inh (MST1R) [%]
COc1ccc(S(=O)(=O)NC2CCN(c3cc(C)nc(Nc4cccc(C#N)c4)n3)CC2)cc1.O=C(O)C(F)(F)F [GSK1653539],0,0,0,0,1,0,0,0,0,0,0,0,20,0,0,0,27,0,0,48
COc1ccc(COc2cc(-n3cnc4ccccc43)sc2C(N)=O)cc1 [GSK1024304],0,0,0,14,32,0,0,1,0,24,0,13,1,0,0,0,4,0,0,25
Cc1nnc(-c2ccc(C)c(-c3ccc(C(=O)Nc4ccc(NS(C)(=O)=O)cc4)cc3)c2)o1 [GW702865],8,7,0,0,18,0,10,0,12,19,0,0,0,12,5,0,7,0,0,13
O=C(Nc1cccc(-c2nn3ncccc3c2-c2ccnc(Nc3cccc(C(F)(F)F)c3)n2)c1)c1c(F)cccc1F [GSK299495],48,54,0,29,97.6,7,0,51,0,0,0,0,24,11,0,0,0,58,68,44
Cn1cc(-c2ccc3c(c2)CCN3C(=O)Cc2ccccc2Cl)c2c(N)ncnc21 [GSK2608885],70,90.6,3,17,99.7,47,0,93.2,88,8,0,7,0,22,32,0,45,84,92.2,100
CCc1ccnc(/C=C/c2n[nH]c3cc(Sc4ccccc4C(=O)NC)ccc23)c1,0,10,0,0,62,9,6,0,0,34,0,0,0,1,9,4,20,0,1,16
N#Cc1c(N2CCOCC2)sc(-c2ccn[nH]2)c1-c1ccc(Cl)cc1,5,9,12,0,29,0,0,0,0,12,20,26,0,0,0,5,22,0,0,1
COC(=O)Nc1nc2cc(Oc3ccc(NC(=O)Nc4cc(F)ccc4F)cc3)ccc2[nH]1.Cl [GW701424],0,0,0,15,12,0,10,90.8,40,5,0,23,12,0,0,0,0,16,0,29
Nc1nccc(-c2c(-c3ccc(F)cc3)ncn2C2CCN(CC(F)(F)F)CC2)n1 [SB-236560],0,0,30,0,10,0,0,9,0,43,30,34,35,0,0,0,2,0,14,17
Cc1nnc(-c2ccc3occ(-c4ccc(C(C)O)cc4)c3c2)o1 (stereo not drawn),10,24,11,15,8,8,12,3,5,0,0,16,0,14,6,14,0,10,0,15
Fc1ccc(-c2ncn(CCCN3CCOCC3)c2-c2ccccn2)cc1 [SB-211742],6,31,0,0,0,0,18,0,13,0,0,0,0,0,0,27,0,0,0,0
O=C(NCCNc1ccnc(Nc2ccc(F)cc2)n1)c1cc2ccccc2s1 [GSK1379874],0,0,41,29,22,0,0,0,0,7,0,2,0,0,6,0,17,13,0,30
Cc1cccc(Cn2ccn3c(=O)cc(N4CCOCC4)nc23)c1 [GSK2297542],0,0,0,23,14,5,8,24,23,7,0,0,3,0,18,0,18,0,6,39
CN1c2ccc(CNc3ccc(F)cc3)cc2-c2c(cnn2C)S1(=O)=O,11,18,13,22,31,0,0,0,0,26,0,15,0,3,0,24,0,0,0,0
Nc1nc(-c2ccc3c(N)n[nH]c3c2)cc(N2CCCC2)n1 [GSK2227430],0,64,0,0,7,8,0,8,0,10,0,4,12,0,0,6,0,6,0,1
